From PubChem BioAssay AID652054 (National Center for Advancing Translational Sciences (NCATS), 2013)
Where “and” joins values, the source holds several entries; their conditions need not be identical. Equal values may be shown once. Out of some 360,000 compounds screened, about 9,100 (2.5%) were called active. Another 4% or so got no clear call; they are omitted. The sample as a whole holds a higher share of actives than the screen did. Unmarked numbers belong to inactive results. No stated cut-off is given here; in the data, active means max response below about -50%; inconclusive means no clear call, values can overlap the other calls; inactive means above that.

These compounds were tested against D(3) dopamine receptor (Homo sapiens) (UniProt P35462) (assay: qHTS of D3 Dopamine Receptor Antagonist: qHTS). Details: D3R cells, DiscoveRx beta-arrestin luminescence, antagonist mode; active compounds read low.
Procedure, shortened: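 Cells plated overnight at 1500 cells/well, then exposed to library compounds with dopamine controls for 90 minutes at 37 degrees C. DiscoveRx reagent added for 30–60 minutes at room temperature; luminescence read, quantitative HTS format.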
On the % scale 0 is the no-effect control and ±100 the full control effect.

Sequence of D(3) dopamine receptor (Homo sapiens) (P35462 whole entry, looked up): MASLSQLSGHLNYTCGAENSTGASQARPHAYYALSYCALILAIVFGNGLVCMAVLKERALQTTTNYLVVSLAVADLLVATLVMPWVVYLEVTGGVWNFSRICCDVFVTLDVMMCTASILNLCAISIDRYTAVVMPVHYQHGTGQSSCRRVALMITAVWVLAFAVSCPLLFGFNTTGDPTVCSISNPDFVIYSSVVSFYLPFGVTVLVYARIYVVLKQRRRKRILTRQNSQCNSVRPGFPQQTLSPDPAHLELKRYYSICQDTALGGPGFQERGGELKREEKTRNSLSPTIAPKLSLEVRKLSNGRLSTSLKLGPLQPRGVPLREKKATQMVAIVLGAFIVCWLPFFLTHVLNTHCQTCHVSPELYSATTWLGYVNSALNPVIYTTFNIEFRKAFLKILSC

| SMILES | max response, negative = inhibition |
| --- | --- |
| CCOC(=O)C1=CC[C@@H](c2ccccc2)N(S(=O)(=O)c2ccc(C)cc2)[C@H]1c1ccc(CC)cc1 | 4.64% |
| Nc1[nH]c(C(=O)c2ccccc2)c(-c2ccncc2)c1C(=O)NCc1cccc2ccccc12 | -9.51% |
| O=C(CSc1ncn[nH]1)NCc1ccc2c(c1)OCO2 | 5.23% |
| COc1cccc(OCC(=O)NNC(=O)c2cnccn2)c1 | -0.611% |
| COc1ccc(CCNC(=O)COC(=O)/C=C/c2cccs2)cc1OC | -11.9% |
| C[C@@H](NC(=O)OC(C)(C)C)c1nnc(S(=O)(=O)Cc2ccccc2)o1 | -110% (active) |
| CCC(=O)c1ccc(OCC(O)CN2C(=O)NC(C)(C)C2=O)cc1 (configuration not stated) | 0% |
| CSc1ccc(CNC(=O)C2(C)CCCN2C)cc1 (configuration not stated) | 0% |
| CC(=O)c1nn(-c2ccccc2)c(=Nc2ccccc2)cc1C | 18.5% |
| NC(=O)c1ccc(CN2CCC(Cc3ccccc3)CC2)cc1 | -23.1% |
| COc1ccccc1NC(=O)[C@H](COCc1ccccc1)NC(=O)OC(C)(C)C | 13.5% |
| O=C(CN1CCN(C(=O)c2ccco2)CC1)Nc1ccc2c(c1)OCO2 | -5.37% |
| COC(=O)[C@]12CCCCC=C1N(Cc1ccc3c(c1)OCO3)C(=O)[C@H](CC(=O)N1CCOCC1)C2 | 6.26% |
| OCCC1CN(Cc2cccc(OC3CCCC3)c2)CCN1Cc1ccsc1 (configuration not stated) | -81.9% (active) |
| COc1cccc(-c2cc(NC(C)=O)c3ncc(-c4cccc(C(C)=O)c4)n3c2)c1 | 4.06% |
| NC1=CC(=O)C(=O)c2cccnc21 | -69.1% (active) |
| Cc1cccc(NC(=O)c2cc(S(=O)(=O)N3CCC4(CC3)OCCO4)ccc2F)c1 | -11.3% |
| Cc1ccc(NC(=O)CSc2sc3c(O)cc(=O)[nH]c3c2C#N)cc1C | 12.7% |
| COc1cccc(C(O)Cc2nc3ccccc3n2C)c1OC (configuration not stated) | 9.46% |
| CCOc1ccc2[nH]c(=S)sc2c1 | -53% (active) |
| COc1ccc(CN2C3CCCC2CC(NC(=O)c2cccc(F)c2)C3)cc1 (configuration not stated) | -88.5% (active) |
| CCCCN1C[C@H](c2ccc(Br)cc2)[C@@H](CC(=O)Nc2ccc(Br)cc2)C1=O | 24.8% |
| Cc1ccccc1CN1CCN(C(=O)c2cccc(F)c2)CC1 | -63.6% (active) |

| SMILES | max response, negative = inhibition |
| --- | --- |
| O=C(CC1NCCNC1=O)Nc1ccc(Oc2ccccc2)cc1 (configuration not stated) | 24.3% |
| OCCC#Cc1ccc(CN2CCN(Cc3ccsc3)C(CCO)C2)cc1 (configuration not stated) | -22.9% |
| COc1cc(CNCCN(C)C)ccc1OCc1c(F)cccc1Cl | -51.3% (active) |
| O=C(Nc1ccc(F)cc1)Nc1nnc([C@H]2C[C@H](O)[C@@H](CO)O2)s1 | 16.1% |
| CCCc1ccc(OCC(O)CN2CCN(CCO)CC2)cc1 (configuration not stated) | 6.19% |
| CN(c1cccc(NC(=O)c2ccc(CN3CCc4ccccc4C3)cc2)c1)S(C)(=O)=O | -69.7% (active) |
| CC(=O)c1ccc(-c2cnc3c(NC=O)cc(-c4cccc(NS(C)(=O)=O)c4)cn23)cc1 | 127% |
| Cn1c(CCN2CCN(c3ccccn3)CC2)nc2cc(NS(=O)(=O)c3ccc(F)cc3)ccc21 | 0% |
| CC1(C2CC2)NC(=O)N(CC(=O)N2CCN(c3ccccc3F)CC2)C1=O (configuration not stated) | -14.5% |
| COc1ccc(CN2C(=O)C(CC(=O)NCCCCc3ccccc3)CC(C(=O)N3CCOCC3)=C2C)cc1 (configuration not stated) | 17.9% |
| CCC(=O)N1Cc2cc(C(=O)NCc3cccc(F)c3)nc(-c3cccc(C4=CCCC4)c3)c2[C@H]1CCO | -8.57% |
| CCc1nn(CCCN2CCN(c3cccc(Cl)c3)CC2)c(=O)n1CCOc1ccccc1 | -77.2% (active) and -89.6% (active) |
| CCCC(c1nnnn1C(C)(C)C)N1CCN(Cc2ccccc2)CC1 (configuration not stated) | -5.41% |
| Cc1cc(Cl)ccc1C(=O)C1CCCN(C(=O)c2ccc3c(c2)OCO3)C1 (configuration not stated) | -7.01% |
| O=C(NCc1ccco1)C1(c2ccc(Cl)cc2)CCCC1 | -5.37% |
| CSc1ccccc1NC(=O)CN(C)CC(=O)Nc1ccc(Cl)cc1[N+](=O)[O-] | -10.8% |
| Cc1ccc(-c2nnc(SCC(=O)N/N=C/c3cccs3)n2-c2ccc(C)cc2)cc1 | 11.6% |
| CC1CCC2(CC1)NC(=O)N(CC(=O)NCc1ccco1)C2=O (configuration not stated) | -7.59% |
| CCOC(=O)C(=Cc1ccccc1)C(=O)c1ccccc1 | -59.2% (active) |
| COCCNc1nc(NCc2ccc(NC(C)=O)cc2)c2sccc2n1 | 23.6% |
| CCN(CC)c1ccc(/C=N/Nc2nc(C)cc(C)n2)c(O)c1 | -81.5% (active) |
| COc1ccc(-n2cc(CNC3CCOCC3)c(-c3cccc(F)c3)n2)cc1 | -0.354% |
| CSc1ncccc1C(=O)NCC(c1ccco1)N1CCCCC1 (configuration not stated) | 9.6% |

| SMILES | max response, negative = inhibition |
| --- | --- |
| COc1cc(C(=O)CCc2ccc3c(c2)OCO3)cc(OC)c1OC | -2.22% |
| COc1cccc(-c2cc3nc(NCc4ccccc4OC)n(C)c(=O)c3s2)c1 | 23.1% |
| Nc1nnc(SCC(=O)Nc2ccc3nc(SCC(=O)Nc4ccccc4)sc3c2)s1 | 0.758% |
| Cc1ccccc1OS(=O)(=O)c1cccc([N+](=O)[O-])c1 | -14.2% |
| Cn1c(C(=O)N2CCC(C(N)=O)CC2)cc2c(=O)n(C)c3ccccc3c21 | 0% |
| CC(C)(C)OC(=O)N1CCN(C(=O)c2[nH]c(C(F)(F)F)nc2-c2ccccc2)CC1 | 11.8% |
| COc1cccc(-c2cnc3c(NC(C)=O)cc(-c4cc(F)ccc4OC)cn23)c1 | -14.2% |
| Nc1nc(CSc2nnnn2-c2ccccc2)nc(Nc2ccccc2)n1 | 16% |
| CCCNC(=O)C1(C)CCCN(C(=O)c2cccc(OC(C)=O)c2C)C1 (configuration not stated) | 9.36% |
| CCCCOCCCNC(=O)C[C@@H]1C[C@@]2(C(=O)OC)CCCCC=C2N(CCC2=CCCCC2)C1=O | 0% |
| O=C(CSc1ccc(-c2ccccc2)nn1)NCC1CCCO1 (configuration not stated) | -1.73% |
| COc1ccc(C(c2nnnn2C2CCCCC2)N2CCN(c3ccccc3F)CC2)cc1 (configuration not stated) | -13.2% |
| C[C@H]1CN([C@@H](C)CO)C(=O)CCCn2cc(nn2)CO[C@@H]1CN(C)S(=O)(=O)c1cccc(C#N)c1 | 14.4% |
| CC(Nc1nc(N2CCN(CCO)CC2)nc2ccccc12)c1ccccc1 (configuration not stated) | 0% |
| COC(=O)[C@]12CCCCC=C1N(Cc1ccc(Cl)cc1Cl)C(=O)[C@H](CC(=O)NCc1cccc3ccccc13)C2 | -15.1% |
| COc1ccc(-c2ccc(CN3C(C(C)C)C(=O)N(Cc4cn(CC5CCCCC5)nn4)CCS3(=O)=O)cc2)cn1 (configuration not stated) | 14.3% |
| CC1CCN(CC(O)COc2ccc(C(=O)c3ccccc3)cc2)CC1 (configuration not stated) | 0% |
| CC(=O)N/C(=C/c1ccc(OC(F)F)cc1)C(=O)O | -58.1% (active) |
| O=C(Cc1ccc([N+](=O)[O-])cc1)NCCS(=O)(=O)N1CCN(c2ccccc2)CC1 | 3.87% |
| Cc1cccc2c1-c1sc(C(=O)NCCCN3CCc4ccccc4C3)cc1CO2 | -63.3% (active) |
| c1ccc(Cc2c(-c3ccco3)nc3c4ccccc4ccn23)cc1 | 21.1% |
| Cc1cccn2c(=O)c3cc(C(=O)NC4CCCCC4)sc3nc12 | -12.3% |
| CCOC(=O)NCc1ccc2c(c1)OCO2 | -52.8% (active) |

| SMILES | max response, negative = inhibition |
| --- | --- |
| CCOc1cc(/C=N/NC(=O)c2ccncc2)cc(Br)c1O | 2.27% |
| CCOC(=O)N1CCN(S(=O)(=O)c2ccc(C(=O)Nc3ccc(F)cc3F)cc2)CC1 | -76.7% (active) |
| O=C(Nc1cccc(S(=O)(=O)NC2=NCCC2)c1)c1ccc(F)cc1F | 5.01% |
| COc1cccc(C(O)c2nc(-c3ccc(C)c(C)c3)cs2)c1 (configuration not stated) | 0% |
| O=C(NNC(=O)c1ccccc1O)c1ccccc1O | 5.67% |
| CN1OC[C@@H]2CN(C(=O)c3cccc4ccccc34)[C@H](c3ccc(N4CCCCC4)cc3)C[C@@H]21 | 0.382% |
| Cc1cccc(N2CCN(C(=O)c3cc4c(=O)[nH]c5ccccc5c4n3C)CC2)c1C | 2.48% |
| Cc1cccc(C)c1-n1nnnc1C1(C)CCC(=O)N1CCOc1ccccc1 (configuration not stated) | 8.1% |
| COC(=O)[C@]12CCCCC=C1N(Cc1ccco1)C(=O)[C@H](CC(=O)NCCCCc1ccccc1)C2 | -9.24% |
| CC(C)N=C1CCCC1C(=S)SSC(=S)C1CCCC1=NC(C)C (configuration not stated) | -68.8% (active) |
| Cc1ccc(CC2CC(=O)N(c3ccc4c(c3)OCCO4)C2=O)cc1 (configuration not stated) | 23.1% |
| CCN(CC)CCNC(=O)c1ccc(NS(=O)(=O)c2ccc3c(c2)OCCO3)cc1 | 2.66% |
| C[C@@H]1CN([C@@H](C)CO)C(=O)CCCn2nncc2CO[C@@H]1CN(C)S(=O)(=O)c1ccc(-c2ccccc2)cc1 | -4.97% |
| O=C(C[C@H]1CC[C@H]2[C@@H](COC[C@H](O)CN2C(=O)c2ccccn2)O1)N1CCN(c2ccccc2)CC1 | -25.4% |
| O=C(Nc1cccc2ccccc12)c1[nH]c(-c2ccccc2)c2c1C(=O)N(C1CC1)C2=O | 81% |
| CC(C)Oc1cc(F)ccc1-c1cc(C(=O)Nc2ccc(F)cc2)[nH]n1 | -13.9% |
| O=C(CN1CCCCCC1)Nc1ccc(Br)cc1Br | -12.8% |
| O=C(Nc1cc(S(=O)(=O)Nc2ccc(Cl)cc2)ccc1O)c1ccc(F)cc1F | -59.6% (active) |
| Cc1cc2c(cc1C)N1C(=O)c3cc4ccccc4cc3NC(=O)C1C(=O)N2 (configuration not stated) | 0% |
| O=C(Cn1cnc2c(nnn2-c2ccccc2)c1=O)N1CCC(Cc2ccccc2)CC1 | -67.4% (active) |
| CCc1nc2c(OCc3cccc(OC)c3)cccn2c1N(C)C(=O)C(C)C | 10.3% |
| Cc1ccccc1OCC(=O)Nc1ccc(N2CCN(C(=O)C(C)C)CC2)c(Cl)c1 | 26.3% |
| CCc1ccc(NC(=O)N2CCc3ccccc3C2)cc1 | -11% |
